Reference: PubChem BioAssay (NCI)
Compounds without any hit were thinned out: in the full panel of roughly 79,000, 15% have a hit. Values without a mark were called inactive. Calls of active or inactive are those of the source. Rule as the data show it: active = growth inhibition above about 70%; inactive = the rest. Where a SMILES comes first, the peptide text is derived from it.

What was measured:
[1] = NCI Yeast Anticancer Drug Screen. Data for the rad50 strain (AID 155);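 also: 0% = growth of vehicle-only cultures of the same strain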; conditions: S. cerevisiae rad50 strain growth inhibition; at 50.0 µM; stronger effect = higher value
Procedure, shortened: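 Growth of the mutant yeast was measured after compound exposure and referenced to vehicle-treated cultures.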

[2] = NCI Yeast Anticancer Drug Screen. Data for the mec2-1 strain (AID 157); conditions: S. cerevisiae mec2-1 strain, at 50.0 µM, stronger effect = higher value
Procedure, shortened: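 Mutant yeast (mec2-1) grown with compound; growth inhibition relative to vehicle control reported.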

[3] = NCI Yeast Anticancer Drug Screen. Data for the sgs1 mgt1 strain (AID 161);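 also: 0% = growth of cultures given vehicle only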; conditions: S. cerevisiae sgs1 mgt1 strain, at 50.0 µM, stronger effect = higher value
Procedure, shortened: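 Percent growth inhibition was derived by comparing compound-exposed mutant yeast with vehicle-exposed cultures. The strain carries alterations in DNA damage repair.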

[4] = NCI Yeast Anticancer Drug Screen. Data for the cln2 rad14 strain (AID 165);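 also: 0% = growth equal to vehicle treated cultures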; conditions: S. cerevisiae cln2 rad14 strain, at 50.0 µM, stronger effect = higher value
Procedure, shortened: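 Readout is yeast growth inhibition versus vehicle-treated controls, using a strain with cln2 and rad14 alterations exposed to compound.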

[5] = NCI Yeast Anticancer Drug Screen. Data for the bub3 strain (AID 167); conditions: S. cerevisiae bub3 mutant strain, at 50.0 µM, stronger effect = higher value
Procedure, shortened: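 Whole-cell yeast assay. The mutant strain was incubated with compounds, and growth inhibition was determined by comparison with vehicle-treated cells.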

[6] = NCI Yeast Anticancer Drug Screen. Data for the mlh1 rad18 strain (AID 175); conditions: S. cerevisiae mlh1 rad18 strain growth inhibition; at 50.0 µM; stronger effect = higher value
Procedure, shortened: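 Genetically defined yeast (DNA repair-deficient) exposed to compounds; growth inhibition determined relative to vehicle.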

| Compound | growth inhibition [1] | growth inhibition [2] [%] | growth inhibition [3] | growth inhibition [4] | growth inhibition [5] [%] | growth inhibition [6] |
| --- | --- | --- | --- | --- | --- | --- |
| Oc1c(Cl)cc(Cl)cc1C1N2CCCCC2C2c3cccn3-c3ccccc3N21 (stereo unspecified) | 22.4% | 5.4 | 18.3% | 14.2% | 21.2 | -30.6% |
| CCOc1c(N=Nc2ccc(Cl)cc2Cl)c(C)nn1C(N)=S | -16.2% | 0.15 | 11.1% | -43.8% | -24.2 | 17.5% |
| Nc1ccc(NC(=S)Nc2ccccc2)cc1 | -2.35% | -18.3 | -3.15% | 2.2% | -7.05 | -12.7% |
| CC1C/C=C2\CSC(NC(=O)/C3=C\N(C/C=C/C=C/C(O)CC(O)CC(=O)N3)C2=O)C(=O)O1 (stereo unspecified) | 13.7% | 11.7 | 22.2% | 19% | 17.5 | 18.2% |
| CCCC(O)CNCc1ccc2ncccc2c1 (stereo unspecified) | -20.4% | -4.2 | 2.1% | -66.8% | -4.35 | -23.4% |
| Cc1c(Cl)cccc1NC(=O)OC/C=C/c1ccccc1 | 3.2% | 33.2 | 14.8% | -9.35% | 5.6 | -10.9% |
| N#Cc1c(-c2ccccc2)[nH]c2ccc(Cl)cc2c1=O | 6.6% | -30.5 | -21.7% | -7.8% | -9.75 | -28.1% |
| CN(C)c1nc(=NCc2cccs2)ss1 | 71.2% (active) | 46.3 | 77.5% (active) | 45.2% | 60.5 | 65.7% |
| Fc1ccc(C=C2c3ccccc3-c3ccccc32)cc1 | 11.7% | 4.5 | 18.4% | 39.2% | 11.7 | -3.6% |
| COc1ccc(CC(=O)NC(N)=O)cc1 | -6.35% | 2.7 | -12.3% | -9.4% | -6.1 | 5.15% |
| CCCCCCCN(CCCCCCC)CC(O)c1c(OC)c2ccccc2c2ccccc12 (stereo unspecified) | 94.8% (active) | 34.4 | 96.2% (active) | 93% (active) | 24.9 | 93.7% (active) |
| O=c1[nH]cc(C(F)(C(F)(F)F)C(F)(F)F)c(=O)[nH]1 | -21.9% | -18.9 | -24.6% | -4.25% | -25.3 | -36.8% |
| O=C(O)/C(=C/c1ccccc1[N+](=O)[O-])c1ccccc1 | 40.1% | -16.1 | 20.5% | 17.5% | -8.85 | -12.7% |
| CCC(Cc1ccccc1)C1=NC(C)(C)CC(C)O1 (stereo unspecified) | 1.2% | 3.95 | -5.25% | -20.6% | -1.4 | 25.4% |
| O/N=C1\C(=C\c2ccc3c(c2)OCCO3)CCCC1C(NO)c1ccc2c(c1)OCCO2 (stereo unspecified) | 13.1% | 16.7 | 29.9% | 2.8% | 16.9 | 6.15% |
| COc1ccc(N2C(=O)CC(c3cc(OC)c(OC)c(OC)c3)CC2=O)cc1 | -3.7% | -20.5 | 10.4% | 3.1% | 8.25 | -2.75% |
| COc1ccc(/C=C2/SC(=Nc3ccccc3)N(NC(=O)Cc3ccccc3)C2=O)cc1 | -22.7% | -14.2 | 13.7% | -16.6% | -26.6 | -22.2% |
| CN1C(=O)C(O)C[C@@H]1c1ccc(F)cc1 (stereo partly specified) | -5% | 6.8 | 12.7% | 16.6% | -0.25 | -30.4% |
| CC[N+](C)(CC)Cc1ccc([NH-])c([NH-])c1.[Cl][Pt+2][Cl] | 35.1% | 27.4 | 36% | 37.2% | -13.7 | 28.4% |
| CCOC(=O)/C(C#N)=C\C1(C)CCC(C)=CO1 (stereo unspecified) | -1.8% | -8.65 | -7.9% | -31.6% | -4.85 | -3.25% |
| CN(C)S(=O)(=O)C=C(c1ccccc1)c1ccccc1 | 1.25% | 4.1 | 17.4% | -5.1% | 15.3 | -0.2% |

| Compound | growth inhibition [1] | growth inhibition [2] [%] | growth inhibition [3] | growth inhibition [4] | growth inhibition [5] [%] | growth inhibition [6] |
| --- | --- | --- | --- | --- | --- | --- |
| Cc1ccc(S(=O)(=O)CO)cc1 | 0.5% | -3.2 | 14.3% | -51.5% | -27.9 | 11% |
| CCCCCCCOC(=O)C(CC)CC | 6.8% | -6.45 | 5.45% | 2.85% | 2.65 | 6.45% |
| NC(Cc1ccccc1)C(=O)NCC(=O)Oc1ccc([N+](=O)[O-])cc1 (stereo unspecified) | 36.5% | 20.4 | 20.1% | 18.1% | 2.35 | 23.1% |
| Cc1c(-c2ccccc2)cc(O)c2nc3ccccc3n12 | -31.2% | 6.45 | -16.6% | 2.45% | 11.9 | -36.9% |
| CN1CC(O)CN(C)C1=S | -9.05% | -8.2 | 1.6% | -34.6% | -7.9 | -5% |
| Cc1ccc(N=C=O)cc1N1C(=O)N(c2cc(N=C=O)ccc2C)C1=O | -41.5% | -55 | -48% | -139% | -10.5 | -60.4% |
| COc1cc(C=C2N=C(c3ccccc3)N(n3c(-c4ccccc4)nc4ccccc4c3=O)C2=O)cc(OC)c1OC | -7.4% | -6.6 | 9.45% | 7.85% | 0.65 | 21.6% |
| O=C(N/N=C\c1ccc([N+](=O)[O-])cc1)Nc1ccc2ccccc2c1 | 3.15% | 8.1 | 1.85% | 8.3% | 25.2 | 14.1% |
| CC(=O)C(c1ccccc1)S(=O)(=O)c1ccc(C)cc1 (stereo unspecified) | 13.8% | -18.4 | -11.7% | -42.4% | 24.9 | -1.5% |
| Cc1[nH]c2ccccc2c1-c1cc(-c2cc(-c3c(C)[nH]c4ccccc34)nc(N)n2)nc(N)n1 | -12.9% | 8.95 | -25.8% | 3.05% | -11.3 | -1.95% |
| CC(C)(C)NC(=O)NC(C)(C)C | -15.1% | -7.95 | 7.3% | 14.8% | 20.9 | 4.45% |
| C=CCOC(=O)C(C)OC(=O)OCC (stereo unspecified) | 9.2% | 10.7 | 6.85% | 8.1% | -2.1 | 7.15% |
| O=Cc1cc2ccccc2c2ccccc12 | -23.2% | -24 | 5.45% | -16.8% | 0.2 | -4.9% |
| CC1CCC2(C)CCC3(C)C(=CCC4C5(C)CCC(O)C(C)(C)C5CCC43C)C2C1C (stereo unspecified) (tested in a mixture with another compound) | 23.8% | -20.8 | 9.95% | -5.8% | 0.6 | 17.1% |
| CCC(C)C(N)C(=O)N1CCCC1C(=O)O (stereo not drawn) (H-Ile-Pro-OH; configuration not given here) | -23.1% | -4.65 | -1.15% | -25.9% | -2.45 | -3.15% |
| O=C1c2cccc(S)c2C(=O)c2cccc(S)c21 | -21.5% | -11.3 | -9.75% | 4.7% | 5.35 | -15.5% |
| O=C1c2ccccc2C(=O)c2c1ccc1c2N=C(c2ccc(F)cc2)CC(c2ccc(Cl)c(Cl)c2)N1 (stereo unspecified) | 58% | 20.1 | 5% | -14.7% | 7.65 | 43.6% |
| O=C(O)CC12C3C4C5C3C1C5C42 (stereo unspecified) | 24.1% | 17.1 | 15.2% | 8.5% | 47.9 | 26.6% |
| N#Cc1c(N)c(C(=O)O)nn(-c2cccc(C(F)(F)F)c2)c1=O | -8.95% | 1.7 | 44% | 10.8% | -11.2 | -15.9% |
| O=S(=O)(O)c1ccc(O)c2ncccc12 | 20.2% | 16.4 | 23.6% | 21.4% | 12.1 | 25.9% |
